The record followed here is ChEMBL document CHEMBL1157539, “Thousands of chemical starting points for antimalarial lead identification” (Nature, 2010).

Holding throughout (type): functional
Assay [1] relates to Plasmodium falciparum. Kind of assay: GSK_TCMDC: Inhibition of Plasmodium falciparum 3D7 in whole red blood cells, using parasite LDH activity as an index of growth. Test compounds present at 2uM.
In assay [2] the test system is Plasmodium falciparum. Kind of assay: GSK_TCMDC: Inhibition of Plasmodium falciparum Dd2 in whole red blood cells, using parasite LDH activity as an index of growth. Test compounds present at 2uM.
The next assay has as its system HepG2. Kind of assay: GSK_TCMDC: Percent inhibition of human HepG2 cell line. Test compounds present at 10uM.

Consider `CNC(=O)c1ccc2nc(-c3ccc(-c4ccccc4)cc3)n(CC3CCN(CC4CCCC4)CC3)c2c1.O=C(O)C(F)(F)F`, for which the figures for the Inhibition in the assay with Plasmodium falciparum [1], in the assay with Plasmodium falciparum [2] and with HepG2 were 84%, 36% and 13%, respectively.
In the same order, the values of `CC(CN(C)C)C(=O)Nc1cccc(-c2cccc(-c3nc4cc(F)ccc4[nH]3)c2)c1` (stereo not drawn) are 100%, 94% and 29%.
With `CNC(=O)c1ccccc1Nc1nc(Nc2cccc(CS(C)(=O)=O)c2)ncc1C.O=CO`, the Inhibition was 97% in the assay with Plasmodium falciparum [1], 95% in the assay with Plasmodium falciparum [2] and 74% with HepG2.
In the same order, the values of `O=C(Nc1ccc(-c2ccc(-c3nc4cc(C(F)(F)F)ccc4[nH]3)cc2)cc1)Nc1ccc(F)c(F)c1F` are 99%, 100% and 39%.
In the same order, the values of `Oc1c(CN2CCCC(C(F)(F)F)C2)cc(Cl)c2ccccc12` (stereo not drawn) are 94%, 53% and 23%.
`CN1CCN(CCCCNc2c3ccccc3nc3ccccc23)CC1`: the values for the Inhibition in the assay on Plasmodium falciparum [1], in the assay with Plasmodium falciparum [2] and with HepG2 were 100%, 0% and 37%, respectively.
In the same order, the values of `N#Cc1ccc(NC(=O)NC2CCN(CCCCCNC(=O)/C=C/c3ccc(Cl)c(Cl)c3)CC2)cc1` are 98%, 4% and 15%.
In the same order, the values of `COc1cc(Cc2cnc(N)nc2N)cc(OCCCOc2ccccc2)c1OC` are 94%, 2% and 7%.
For `Fc1ccc2[nH]ccc(=NN=CC=Cc3ccccc3)c2c1`, in that order: 96%, 77% and 29%.
For the compound `CC(=O)Nc1ccc(C2NC(=O)NC(c3ccccc3)=C2c2nc3ccccc3s2)cc1` (stereo not drawn), the Inhibition in the assay with Plasmodium falciparum [1] stood at 93%; in the assay on Plasmodium falciparum [2], 96%; with HepG2, 0%.
For `CCN(CC)CC(O)c1cc(-c2ccc(C)cc2)nc2c(C)cc(C)cc12.Cl` (stereo not drawn), in that order: 100%, 99% and 3%.
In the same order, the values of `Cc1cccn2c(=O)c3cc(C(=O)NC(C)c4ccccc4)c(=N)n(CCN4CCOCC4)c3nc12` (stereo not drawn) are 100%, 5% and 6%.
For `CCOc1cc(C=Cc2nc(O)c3ccccc3n2)cc(Cl)c1O`, in that order: 83%, 90% and 25%.
`Cc1ccc(C)c(-n2c(SCC(=O)Nc3ccc(C(N)=O)cc3)nnc2-c2cccc(Cl)c2)c1`: the Inhibition with Plasmodium falciparum [1] is on record as 92%; with Plasmodium falciparum [2], 91%; in the assay with HepG2, 6%.
For `C=CCc1cc(Br)ccc1OCCCOc1c(N)nc(N)nc1N.Cl`, in that order: 92%, 0% and 47%.
In the same order, the values of `O=c1c(NCCCN(Cc2ccc(F)cc2)c2ccccn2)c(NCc2ccncc2)c1=O` are 100%, 95% and 30%.
Regarding `CN(C)CCOc1ccnc2ccc(NC(=O)Cc3ccc(-c4ccncc4)c4ccccc34)cc12`, the Inhibition with Plasmodium falciparum [1] turned out to be 100%; in the assay on Plasmodium falciparum [2], 100%; with HepG2, 10%.
On to `Cl.N#Cc1ccc(NC(=O)c2ccc(Cc3ccc4c(c3)CCN(C3CCC3)CC4)cn2)cc1`, for which the Inhibition is recorded as 91% in the assay on Plasmodium falciparum [1], 2% in the assay with Plasmodium falciparum [2] and 66% in the assay with HepG2.
As for `Cl.Clc1ccc2c(NCCc3ccccc3)ccnc2c1`, the figures for the Inhibition with Plasmodium falciparum [1], in the assay on Plasmodium falciparum [2] and in the assay on HepG2 were 93%, 99% and 31%, respectively.
In the same order, the values of `COc1cc(C(=O)Nc2cccc(-c3cn4ccc(C)cc4n3)c2)cc(OC)c1OC` are 97%, 83% and 0%.
For `Cc1cccc(NC(=O)NC2CCN(CCCCCNC(=O)/C=C/c3ccc(Cl)c(Cl)c3)CC2)c1`, in that order: 100%, 21% and 34%.

A word on the Inhibition: it is the percentage by which the read-out fell short of the control. High values mean a response far below the control, low ones a response near the control.
